Laboratory results from PubChem BioAssay (NCI).
“And” between values parts separate entries of the source, which are not always exact repeats. Identical values can stand only once. This is part of a sample that, as a whole, favours compounds with a hit. Of some 79,000 tested, about 15% had one in any assay. The source made the active and inactive calls. Rule as the data show it: active = growth inhibition above about 70%; inactive = the rest.

Tests used:
[1] = NCI Yeast Anticancer Drug Screen. Data for the rad50 strain (AID 155);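 also: 0% = growth of vehicle-only cultures of the same strain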; settings: S. cerevisiae rad50 strain growth inhibition; at 50.0 µM; hits give high values
Summary of the method: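 A DNA repair-deficient yeast mutant serves as the test organism; compound-induced growth inhibition is calculated against vehicle-treated cells.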

[2] = NCI Yeast Anticancer Drug Screen. Data for the mec2-1 strain (AID 157); settings: S. cerevisiae mec2-1 strain, at 50.0 µM, hits give high values
Summary of the method: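 Yeast mec2-1 mutant treated with compound. Readout: growth inhibition vs vehicle controls.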

[3] = NCI Yeast Anticancer Drug Screen. Data for the sgs1 mgt1 strain (AID 161);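 also: 0% = growth of cultures given vehicle only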; settings: S. cerevisiae sgs1 mgt1 strain, at 50.0 µM, hits give high values
Summary of the method: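 Mutant yeast exposed to compound; growth scored against vehicle-only wells.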

[4] = NCI Yeast Anticancer Drug Screen. Data for the cln2 rad14 strain (AID 165);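 also: 0% = growth equal to vehicle treated cultures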; settings: S. cerevisiae cln2 rad14 strain, at 50.0 µM, hits give high values
Summary of the method: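 cln2 rad14 yeast strain; compound exposure; growth inhibition read vs vehicle controls.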

[5] = NCI Yeast Anticancer Drug Screen. Data for the bub3 strain (AID 167); settings: S. cerevisiae bub3 mutant strain, at 50.0 µM, hits give high values
Summary of the method: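 Inhibition values come from growth of compound-treated mutant yeast normalised to vehicle-treated controls.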

[6] = NCI Yeast Anticancer Drug Screen. Data for the mlh1 rad18 strain (AID 175); settings: S. cerevisiae mlh1 rad18 strain growth inhibition; at 50.0 µM; hits give high values
Summary of the method: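 Yeast w/ defined DNA-repair lesions; compound exposure; growth vs vehicle controls → % inhibition.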

Measured: growth inhibition

O=C(CC(=O)C(F)(F)F)c1cccs1.O=C(CC(=O)C(F)(F)F)c1cccs1.O=C(CC(=O)C(F)(F)F)c1cccs1.[Eu]
inactive: [1] 27.7% | [2] 37.6% | [3] 39.5% | [4] 9.4% | [5] 39% | [6] 23.1%

Cn1cccc1-c1cccnc1
inactive: [1] -23.8% and -4.7% | [2] -34.6% and -4.95% | [3] -4.8% and -7.45% | [4] 10.7% and 0.7% | [5] -19.3% and 0.05% | [6] -12.7% and -9.15%

[Co+2].[Co+2].[O-]CCCN=Cc1ccccc1[O-].[O-]CCCN=Cc1ccccc1[O-]
inactive: [1] 53.5% | [2] 46% | [3] 60.8% | [4] -5.1% | [5] 30.6% | [6] 58.1%

c1ccc(P(CCP(CCP(c2ccccc2)c2ccccc2)c2ccccc2)CCP(c2ccccc2)c2ccccc2)cc1 (stereo unspecified)
inactive: [1] -5.15% and 0.15% and 8.05% | [2] -5.7% and 34.8% and 10.3% | [3] -18.6% and 18.4% and -0.95% | [4] -8.05% and -20.2% and 7.15% | [5] 0.45% and 2.95% and 21.9% | [6] -5.95% and 29.8% and 11.2%

CC(=O)C(C(C)=O)C(=O)c1ccc([N+](=O)[O-])cc1.[Cr]
inactive: [1] -23.5% | [2] 9.5% | [3] 6.3% | [4] -55.5% | [5] 28.5% | [6] 23.2%

O=[N+]([O-])c1ccc(/C=C/C=C\c2ccc(S(=O)(=O)F)cc2Cl)cc1
inactive: [1] 2.55% | [2] 25.2% | [3] 16% | [4] 1.85% | [5] 10.2% | [6] 16.3%

COP(=O)(OC)C1(C(C)(C)C)CO1 (stereo unspecified)
inactive: [1] -1.75% | [2] -4.9% | [3] 0.65% | [4] -23.1% | [5] -11.6% | [6] 0.5%

CCCCN(CCCC)CC(O)c1ccc(Cl)c(Cl)c1 (stereo unspecified)
inactive: [1] -1.5% | [2] -21.3% | [3] 28.9% | [4] 41.3% | [5] 18% | [6] 7.75%

[C-]#[O+].[C-]#[O+].[C-]#[O+].[Ni].c1ccc([PH+](CC[PH+](c2ccccc2)c2ccccc2)CC[PH+](c2ccccc2)c2ccccc2)cc1
inactive: [1] 43.9% | [2] 38.5% | [3] 46.7% | [4] 32.8% | [5] 42.6% | [6] 46.3%

CN1CCC(OC(=O)Oc2ccccc2)(c2ccccc2)CC1
inactive: [1] 1.6% | [2] 9.6% | [3] 3.95% | [4] 33.7% | [5] 48.5% | [6] -6.65%

CN1CCN(Cc2ccccc2)CC1CC#N (stereo unspecified)
inactive: [1] -17.3% | [2] -34.8% | [3] -24.1% | [4] -0.2% | [5] 2.65% | [6] -30.9%

O=C(O)C(=O)O.[Ti].[c-]1[c-][c-][cH-][c-]1.[c-]1[c-][c-][cH-][c-]1
inactive: [1] 23.9% | [2] 14.9% | [3] 29.6% | [4] -54.7% | [5] 24% | [6] 29.7%

CC(C)(C)c1ccc(O)cc1
inactive: [1] -21.1% | [2] -29.8% | [3] -18.8% | [4] -9.5% | [5] -1.45% | [6] 8.85%

c1ccc2c(c1)sc1sc3c([n+]12)CCCC3
inactive: [1] 6.25% | [2] -8.75% | [3] -5.3% | [4] -2.4% | [5] -4.5% | [6] -20.2%

O=C1NC(=O)C2(OC3c4ccccc4C=CN3C3=C2C(=O)CCC3)C(=O)N1 (stereo unspecified)
inactive: [1] 11.5% | [2] 1.8% | [3] -6.1% | [4] 52.4% | [5] 10.1% | [6] 7.4%

[Cu+2].[O-]c1ccc2ccccc2c1N=Nc1ccccc1.[O-]c1ccc2ccccc2c1N=Nc1ccccc1
inactive: [1] -70.1% | [2] -13.1% | [3] -13.1% | [4] -15.9% | [5] 2.4% | [6] -12.2%

CN1C(=O)C(=Cc2cccc([N+](=O)[O-])c2)C(=O)N(C)C1=O
inactive: [1] 17.4% | [2] 14.3% | [3] 2.15% | [4] 26.1% | [5] 10.8% | [6] -9.55%

CN(C)C(=O)C(Cl)Cl
inactive: [1] -0.75% | [2] 7.3% | [3] -4% | [4] -7.25% | [5] 12.8% | [6] 2.25%

C(#CCN1CCCCCC1)CN1CCCCCC1
inactive: [1] 0.55% | [2] -9.8% | [3] 0.05% | [4] -8.85% | [5] -14.1% | [6] -2.7%

ClCCn1c(/C=C/c2nc3ccccc3n2CCCl)nc2ccccc21
inactive: [1] 26.1% | [2] 5.8% | [3] 6.1% | [4] -32.1% | [5] -3.65% | [6] 20.6%

CCN1CCC2(CC1)COCc1ccccc12
inactive: [1] 18.3% | [2] 7.8% | [3] 16.4% | [4] 4.15% | [5] 3.15% | [6] 29.6%

OC(Br)C1C(c2ccccc2)N1C1CCCCC1 (stereo unspecified)
inactive: [1] -2% | [2] 18.4% | [3] -3.35% | [4] -11.2% | [5] 0.15% | [6] 7.4%

CC(=O)O[C@H]1CCC2[C@@H]3CCC4c5nonc5CC[C@]4(C)C3CC[C@@]21C (stereo partly specified)
inactive: [1] 28.4% | [2] 5.55% | [3] 22.9% | [4] 35.1% | [5] 27.6% | [6] 17.9%

CCC[CH2][Sn]1([CH2]CCC)[O]C(=O)CN=C(C)c2ccccc2[O]1
inactive: [1] 0.1% | [2] 9.85% | [3] 4% | [4] 45.5% | [5] 9.8% | [6] 3.45%

O=c1[nH]cc(N=Cc2ccccc2Cl)c(=O)[nH]1.[Cl][Pt][Cl]
inactive: [1] 20.4% | [2] -5.75% | [3] -18.1% | [4] 1.95% | [5] 1.55% | [6] -9.05%

CN(C)CCN(C)C.[C-]#[O+].[C-]#[O+].[C-]#[O+].[C-]#[O+].[W+2]
inactive: [1] -13% | [2] -4.65% | [3] -7.5% | [4] -51.1% | [5] 2.1% | [6] 0.05%

CNC(C)Cc1ccccc1OC (stereo unspecified) (tested in a mixture with another compound)
inactive: [1] -14.8% | [2] 1.9% | [3] 4.15% | [4] -35.9% | [5] 9.55% | [6] -7.7%

NCCC1CCc2[nH]c3ccccc3c2C1 (stereo unspecified)
inactive: [1] -7.3% | [2] -6.1% | [3] -0.5% | [4] -52.4% | [5] -15.3% | [6] -8.15%

O=[As](O)(O)c1ccc(F)cc1
inactive: [1] 3.45% | [2] 9.8% | [3] -4.35% | [4] 14.6% | [5] 9.3% | [6] 2.95%

NCCCNCCCN
inactive: [1] 5.2% | [2] -3.1% | [3] -3.95% | [4] -4.3% | [5] 7.85% | [6] -11.7%

O=Cc1ccccc1O
inactive: [1] 28.8% | [2] -2.25% | [3] 12.4% | [4] -10.4% | [5] -6.05% | [6] 5.6%

Cc1ccc(CI)cc1
inactive: [1] -2.15% | [2] -6.7% | [3] -22.9% | [4] 18.9% | [5] 20.1% | [6] 19.5%

CC(C)N(C(=O)SCC(Cl)=C(Cl)Cl)C(C)C
inactive: [1] -2.95% | [2] -15.8% | [3] -0.35% | [4] -3.05% | [5] -12.3% | [6] 30%

O=C(Nc1ccc(S(=O)(=O)Nc2ccc(N=Nc3ccc(N=Nc4ccccc4)cc3)cc2)cc1)C(N1CC1)(N1CC1)N1CC1
inactive: [1] 30.4% | [2] -9.5% | [3] 3.95% | [4] 9.05% | [5] -3.8% | [6] -7.35%

O=Cc1cn(CCCCCCCCCCCCn2cc(C=O)c3ccccc32)c2ccccc12
inactive: [1] -2.75% | [2] -10.8% | [3] 0.25% | [4] -5.55% | [5] 7.35% | [6] -12.8%

CC1([N+](=O)[O-])COP(=O)(OP2(=O)OCC(C)([N+](=O)[O-])CO2)OC1 (stereo unspecified)
inactive: [1] 29.8% | [2] 10.2% | [3] 28.9% | [4] 26.6% | [5] 3.85% | [6] 20%
